Drawing on PMC7862700, “An all-to-all approach to the identification of sequence-specific readers for epigenetic DNA modifications on cytosine”, this text covers binding signal for 1 sequence.

What all share (assay): DAPPL (digital affinity profiling via proximity ligation, sequencing); 10 mM Tris-HCl pH 7.5, 50 mM NaCl, 1 mM DTT, 4% glycerol, room temperature, 30 min; GST-TFs on glutathione beads, 16-mer random dsDNA library, 0.1% formaldehyde crosslink after washing; high values mean tight binding
One test deals with T1, FLI1 (Homo sapiens, UniProt Q01543 1-452).
T1 sequence: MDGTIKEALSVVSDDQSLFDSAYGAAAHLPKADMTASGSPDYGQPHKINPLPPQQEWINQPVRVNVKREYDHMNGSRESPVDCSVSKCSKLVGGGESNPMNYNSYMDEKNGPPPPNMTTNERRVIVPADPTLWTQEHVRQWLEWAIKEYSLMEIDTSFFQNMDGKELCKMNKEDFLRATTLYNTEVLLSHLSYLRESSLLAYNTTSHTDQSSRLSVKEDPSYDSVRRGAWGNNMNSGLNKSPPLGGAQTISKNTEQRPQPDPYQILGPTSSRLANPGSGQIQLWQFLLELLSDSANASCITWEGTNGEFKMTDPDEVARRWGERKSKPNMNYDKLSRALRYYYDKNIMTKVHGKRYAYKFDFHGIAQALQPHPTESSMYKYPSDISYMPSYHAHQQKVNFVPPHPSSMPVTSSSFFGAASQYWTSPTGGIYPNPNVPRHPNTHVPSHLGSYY
The following applies: protein: recombinant; tags: N-terminal GST; dsDNA, one strand shown. An outline of the steps: (§1)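 Human transcription factors were made in yeast as GST fusions, captured on glutathione beads and barcoded with DNA. With a tag-only sample included, the pool was incubated with 200 nmole of a random double-stranded 16-mer DNA library in Tris/NaCl/DTT/glycerol buffer at room temperature for 30 min, then crosslinked with 0.1% formaldehyde after washing, ligated by proximity, amplified and sequenced. For binding signal, each hexamer's read frequency for a factor is divided by its frequency for the tag-only sample.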

Another test deals with T2, ELK1 (Homo sapiens, UniProt P19419 1-428).
T2 sequence: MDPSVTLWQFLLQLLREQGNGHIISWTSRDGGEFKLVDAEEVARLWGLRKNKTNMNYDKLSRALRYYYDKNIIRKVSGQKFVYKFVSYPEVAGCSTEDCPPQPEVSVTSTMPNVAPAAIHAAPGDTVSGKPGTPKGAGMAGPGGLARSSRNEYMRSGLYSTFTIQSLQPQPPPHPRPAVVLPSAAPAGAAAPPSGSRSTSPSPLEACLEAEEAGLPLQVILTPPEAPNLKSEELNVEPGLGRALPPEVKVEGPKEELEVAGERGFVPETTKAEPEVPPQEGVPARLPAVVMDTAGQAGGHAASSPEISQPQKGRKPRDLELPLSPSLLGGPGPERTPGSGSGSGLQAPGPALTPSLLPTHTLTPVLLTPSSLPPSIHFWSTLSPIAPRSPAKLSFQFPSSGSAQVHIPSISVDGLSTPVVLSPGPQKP
As to conditions: protein: recombinant; tags: N-terminal GST; dsDNA, one strand shown. An outline of the steps: as §1

The target of another test is T3, GABPA (Homo sapiens, UniProt Q06546 1-454).
T3 sequence: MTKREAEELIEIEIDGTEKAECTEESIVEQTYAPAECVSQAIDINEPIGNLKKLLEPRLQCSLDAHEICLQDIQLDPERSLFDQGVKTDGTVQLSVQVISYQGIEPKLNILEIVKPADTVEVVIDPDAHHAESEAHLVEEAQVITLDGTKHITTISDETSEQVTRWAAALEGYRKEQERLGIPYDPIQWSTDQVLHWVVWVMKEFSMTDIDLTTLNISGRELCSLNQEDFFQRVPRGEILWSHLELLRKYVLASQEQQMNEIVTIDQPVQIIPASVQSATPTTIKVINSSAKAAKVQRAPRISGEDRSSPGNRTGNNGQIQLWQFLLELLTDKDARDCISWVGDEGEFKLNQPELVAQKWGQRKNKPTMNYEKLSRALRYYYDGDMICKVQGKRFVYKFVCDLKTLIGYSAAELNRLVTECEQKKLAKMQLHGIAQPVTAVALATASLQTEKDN
The following applies: protein: recombinant; tags: N-terminal GST; dsDNA, one strand shown. A digest of the protocol:
as §1

In the next test the target is T4, ERG (Homo sapiens, UniProt P11308 1-479).
T4 sequence: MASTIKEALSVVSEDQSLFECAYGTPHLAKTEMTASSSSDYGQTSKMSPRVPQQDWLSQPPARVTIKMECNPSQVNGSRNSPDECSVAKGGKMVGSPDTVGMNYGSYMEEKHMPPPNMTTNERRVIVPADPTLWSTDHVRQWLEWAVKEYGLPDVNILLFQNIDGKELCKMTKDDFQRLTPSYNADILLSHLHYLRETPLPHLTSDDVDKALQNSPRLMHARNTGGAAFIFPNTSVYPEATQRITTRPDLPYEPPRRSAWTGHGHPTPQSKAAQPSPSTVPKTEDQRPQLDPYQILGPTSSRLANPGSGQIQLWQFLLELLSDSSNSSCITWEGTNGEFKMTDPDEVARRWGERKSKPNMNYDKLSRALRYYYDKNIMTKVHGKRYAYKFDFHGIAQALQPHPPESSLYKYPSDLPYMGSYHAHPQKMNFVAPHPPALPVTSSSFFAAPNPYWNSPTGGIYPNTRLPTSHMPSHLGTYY
The following applies: protein: recombinant; tags: N-terminal GST; dsDNA, one strand shown. A digest of the protocol:
as §1

A further test concerns the target ELF1 (Homo sapiens, UniProt P32519 1-619). As to conditions: protein: recombinant; tags: N-terminal GST; dsDNA, one strand shown. A digest of the protocol: as §1
The target in the next test is T5, EHF (Homo sapiens, UniProt Q9NZC4 1-300).
T5 sequence: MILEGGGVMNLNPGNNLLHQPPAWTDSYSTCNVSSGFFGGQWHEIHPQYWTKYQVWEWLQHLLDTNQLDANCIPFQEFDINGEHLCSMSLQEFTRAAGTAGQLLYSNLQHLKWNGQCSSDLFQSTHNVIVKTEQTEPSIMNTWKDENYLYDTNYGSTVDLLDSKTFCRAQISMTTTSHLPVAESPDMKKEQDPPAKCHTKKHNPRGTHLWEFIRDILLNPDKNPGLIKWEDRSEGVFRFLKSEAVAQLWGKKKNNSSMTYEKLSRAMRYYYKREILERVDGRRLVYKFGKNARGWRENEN
The following applies: protein: recombinant; tags: N-terminal GST; dsDNA, one strand shown. An outline of the steps: as §1

Another test deals with SPI1 (Homo sapiens, UniProt P17947 1-270). The following applies: protein: recombinant; tags: N-terminal GST; dsDNA, one strand shown. An outline of the steps:
as §1

For a further test, the target named is SPIB (Homo sapiens, UniProt Q01892 1-262). As to conditions: protein: recombinant; tags: N-terminal GST; dsDNA, one strand shown. An outline of the steps: as §1
Chain of SPIB (Q01892 whole entry): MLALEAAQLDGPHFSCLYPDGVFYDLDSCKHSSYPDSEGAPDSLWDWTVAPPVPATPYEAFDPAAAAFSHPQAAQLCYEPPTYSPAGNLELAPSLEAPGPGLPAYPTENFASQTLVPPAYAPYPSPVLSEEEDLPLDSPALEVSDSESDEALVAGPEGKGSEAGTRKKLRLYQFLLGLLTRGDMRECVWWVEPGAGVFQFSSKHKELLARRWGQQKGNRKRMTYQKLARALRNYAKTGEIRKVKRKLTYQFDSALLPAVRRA
A further test deals with T6, ELK3 (Homo sapiens, UniProt P41970 1-407).
T6 sequence: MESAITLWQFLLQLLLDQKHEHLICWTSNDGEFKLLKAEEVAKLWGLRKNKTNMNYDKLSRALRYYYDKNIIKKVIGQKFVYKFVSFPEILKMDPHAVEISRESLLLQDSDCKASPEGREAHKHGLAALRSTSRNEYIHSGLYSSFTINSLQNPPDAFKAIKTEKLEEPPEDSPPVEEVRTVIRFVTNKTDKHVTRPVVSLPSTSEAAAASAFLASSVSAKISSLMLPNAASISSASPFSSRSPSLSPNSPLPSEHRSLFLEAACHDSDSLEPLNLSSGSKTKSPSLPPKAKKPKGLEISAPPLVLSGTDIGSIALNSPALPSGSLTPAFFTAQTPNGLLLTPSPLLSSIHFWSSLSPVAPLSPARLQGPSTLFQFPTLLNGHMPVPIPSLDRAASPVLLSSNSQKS
The following applies: protein: recombinant; tags: N-terminal GST; dsDNA, one strand shown. A digest of the protocol:
as §1

The next test addresses T7, FEV (Homo sapiens, UniProt Q99581 1-238).
T7 sequence: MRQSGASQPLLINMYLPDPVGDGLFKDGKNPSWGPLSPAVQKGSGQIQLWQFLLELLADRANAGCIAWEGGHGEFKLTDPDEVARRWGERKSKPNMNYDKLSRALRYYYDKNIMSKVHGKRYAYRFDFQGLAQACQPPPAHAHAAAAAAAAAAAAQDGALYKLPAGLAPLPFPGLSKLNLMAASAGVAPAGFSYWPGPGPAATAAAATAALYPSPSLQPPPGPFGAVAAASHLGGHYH
As to conditions: protein: recombinant; tags: N-terminal GST; dsDNA, one strand shown. A digest of the protocol: as §1

In the next test the target is ETV5 (Homo sapiens, UniProt P41161 1-510). As to conditions: protein: recombinant; tags: N-terminal GST; dsDNA, one strand shown. An outline of the steps: as §1
Chain of ETV5 (P41161 whole entry): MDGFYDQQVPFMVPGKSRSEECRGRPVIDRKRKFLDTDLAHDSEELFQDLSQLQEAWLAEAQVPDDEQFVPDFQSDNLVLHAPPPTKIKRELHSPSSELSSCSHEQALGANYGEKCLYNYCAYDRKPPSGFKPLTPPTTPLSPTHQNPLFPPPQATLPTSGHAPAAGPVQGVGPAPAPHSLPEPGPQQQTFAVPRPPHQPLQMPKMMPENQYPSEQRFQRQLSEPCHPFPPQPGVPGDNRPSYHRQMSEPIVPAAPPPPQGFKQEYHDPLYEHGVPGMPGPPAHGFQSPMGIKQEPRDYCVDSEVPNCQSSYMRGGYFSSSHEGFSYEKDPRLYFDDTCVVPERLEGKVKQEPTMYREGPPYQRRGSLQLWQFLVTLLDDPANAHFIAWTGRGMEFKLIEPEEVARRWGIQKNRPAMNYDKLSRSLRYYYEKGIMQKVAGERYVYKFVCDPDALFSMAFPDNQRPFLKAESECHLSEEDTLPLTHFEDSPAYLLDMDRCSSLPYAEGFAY
Another test has as its target HSF1 (Homo sapiens, UniProt Q00613 1-529). The following applies: protein: recombinant; tags: N-terminal GST; chain copies: 3; dsDNA, one strand shown. A digest of the protocol:
as §1

The next test concerns the target T8, SPIC (Homo sapiens, UniProt Q8N5J4 1-248).
T8 sequence: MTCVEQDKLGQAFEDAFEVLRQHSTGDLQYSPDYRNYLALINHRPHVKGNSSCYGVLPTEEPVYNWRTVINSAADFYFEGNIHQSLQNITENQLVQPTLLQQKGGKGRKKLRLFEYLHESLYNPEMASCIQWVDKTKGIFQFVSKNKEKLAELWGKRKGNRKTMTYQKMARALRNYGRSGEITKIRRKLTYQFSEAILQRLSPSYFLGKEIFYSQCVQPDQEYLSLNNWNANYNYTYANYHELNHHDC
The following applies: protein: recombinant; tags: N-terminal GST; dsDNA, one strand shown. An outline of the steps:
as §1

The target in the next test is ELF4 (Homo sapiens, UniProt Q99607 1-663). As to conditions: protein: recombinant; tags: N-terminal GST; dsDNA, one strand shown. An outline of the steps: as §1
Chain of ELF4 (Q99607 whole entry): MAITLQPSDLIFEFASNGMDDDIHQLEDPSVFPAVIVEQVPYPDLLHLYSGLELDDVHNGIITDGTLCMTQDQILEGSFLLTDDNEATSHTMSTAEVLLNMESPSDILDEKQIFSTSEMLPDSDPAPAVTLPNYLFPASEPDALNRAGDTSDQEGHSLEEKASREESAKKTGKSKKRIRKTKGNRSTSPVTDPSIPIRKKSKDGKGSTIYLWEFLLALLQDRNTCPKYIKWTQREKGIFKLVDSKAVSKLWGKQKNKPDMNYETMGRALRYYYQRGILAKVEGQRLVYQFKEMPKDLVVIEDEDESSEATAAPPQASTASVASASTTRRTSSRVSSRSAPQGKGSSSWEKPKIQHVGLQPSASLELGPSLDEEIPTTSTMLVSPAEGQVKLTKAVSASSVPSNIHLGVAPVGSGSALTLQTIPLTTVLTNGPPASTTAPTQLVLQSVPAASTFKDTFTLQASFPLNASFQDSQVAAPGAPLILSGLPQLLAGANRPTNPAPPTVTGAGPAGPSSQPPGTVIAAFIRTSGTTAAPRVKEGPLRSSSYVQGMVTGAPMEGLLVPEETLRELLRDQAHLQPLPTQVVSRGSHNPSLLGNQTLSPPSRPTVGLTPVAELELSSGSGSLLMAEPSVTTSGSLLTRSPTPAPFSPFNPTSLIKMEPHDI
The next test addresses T9, ELK4 (Homo sapiens, UniProt P28324-2 1-405).
T9 sequence: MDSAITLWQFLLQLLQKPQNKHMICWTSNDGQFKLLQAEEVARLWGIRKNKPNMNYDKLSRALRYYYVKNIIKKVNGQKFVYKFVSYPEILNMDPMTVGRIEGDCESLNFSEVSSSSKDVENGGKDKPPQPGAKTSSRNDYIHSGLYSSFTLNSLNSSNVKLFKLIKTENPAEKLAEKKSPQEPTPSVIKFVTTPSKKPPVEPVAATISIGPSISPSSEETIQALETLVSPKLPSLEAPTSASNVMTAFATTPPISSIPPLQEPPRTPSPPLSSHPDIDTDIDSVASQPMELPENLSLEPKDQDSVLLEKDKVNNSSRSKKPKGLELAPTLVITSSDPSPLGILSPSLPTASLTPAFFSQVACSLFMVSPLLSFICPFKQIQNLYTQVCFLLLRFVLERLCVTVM
The following applies: protein: recombinant; tags: N-terminal GST; dsDNA, one strand shown. A digest of the protocol:
as §1

The next test has as its target T10, ETV2 (Homo sapiens, UniProt O00321 1-342).
T10 sequence: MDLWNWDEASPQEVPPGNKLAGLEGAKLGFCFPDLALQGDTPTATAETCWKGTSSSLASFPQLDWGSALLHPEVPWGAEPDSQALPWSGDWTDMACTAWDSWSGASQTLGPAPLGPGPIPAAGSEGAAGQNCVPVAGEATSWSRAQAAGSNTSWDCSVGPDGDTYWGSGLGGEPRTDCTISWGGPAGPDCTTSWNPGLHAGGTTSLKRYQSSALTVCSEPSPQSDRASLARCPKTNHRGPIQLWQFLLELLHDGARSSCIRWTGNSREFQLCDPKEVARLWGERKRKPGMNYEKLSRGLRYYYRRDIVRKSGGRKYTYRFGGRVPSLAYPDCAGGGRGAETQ
The following applies: protein: recombinant; tags: N-terminal GST; dsDNA, one strand shown. An outline of the steps:
as §1

A further test deals with T11, ELF3 (Homo sapiens, UniProt P78545 1-371).
T11 sequence: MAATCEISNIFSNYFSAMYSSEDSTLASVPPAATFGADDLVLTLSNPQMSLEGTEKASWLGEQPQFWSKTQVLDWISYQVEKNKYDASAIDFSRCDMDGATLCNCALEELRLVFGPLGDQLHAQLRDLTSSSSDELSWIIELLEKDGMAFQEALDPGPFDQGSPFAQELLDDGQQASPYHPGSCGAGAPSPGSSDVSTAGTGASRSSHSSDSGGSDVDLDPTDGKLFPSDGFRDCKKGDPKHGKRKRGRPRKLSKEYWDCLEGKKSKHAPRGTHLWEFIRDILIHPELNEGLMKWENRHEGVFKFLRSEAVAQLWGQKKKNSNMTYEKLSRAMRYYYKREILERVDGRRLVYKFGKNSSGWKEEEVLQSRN
As to conditions: protein: recombinant; tags: N-terminal GST; dsDNA, one strand shown. An outline of the steps:
as §1

The target of the next test is ETV1 (Homo sapiens, UniProt P50549 1-477). As to conditions: protein: recombinant; tags: N-terminal GST; dsDNA, one strand shown. A digest of the protocol: as §1
Chain of ETV1 (P50549 whole entry): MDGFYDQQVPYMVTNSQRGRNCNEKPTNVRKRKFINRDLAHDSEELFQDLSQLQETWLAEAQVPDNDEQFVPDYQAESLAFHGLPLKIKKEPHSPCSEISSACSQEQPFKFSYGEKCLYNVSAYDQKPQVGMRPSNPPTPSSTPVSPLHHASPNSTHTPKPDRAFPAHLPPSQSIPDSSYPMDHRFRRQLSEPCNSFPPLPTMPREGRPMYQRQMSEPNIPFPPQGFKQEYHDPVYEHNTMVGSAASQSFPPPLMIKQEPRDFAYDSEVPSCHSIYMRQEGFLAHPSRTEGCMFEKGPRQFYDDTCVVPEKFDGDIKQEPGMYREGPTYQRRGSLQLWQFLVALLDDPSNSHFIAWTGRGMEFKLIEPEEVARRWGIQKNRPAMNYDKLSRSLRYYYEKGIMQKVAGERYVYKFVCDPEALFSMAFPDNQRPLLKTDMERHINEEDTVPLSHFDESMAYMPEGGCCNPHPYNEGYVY

Chain of HSF1 (Q00613 whole entry): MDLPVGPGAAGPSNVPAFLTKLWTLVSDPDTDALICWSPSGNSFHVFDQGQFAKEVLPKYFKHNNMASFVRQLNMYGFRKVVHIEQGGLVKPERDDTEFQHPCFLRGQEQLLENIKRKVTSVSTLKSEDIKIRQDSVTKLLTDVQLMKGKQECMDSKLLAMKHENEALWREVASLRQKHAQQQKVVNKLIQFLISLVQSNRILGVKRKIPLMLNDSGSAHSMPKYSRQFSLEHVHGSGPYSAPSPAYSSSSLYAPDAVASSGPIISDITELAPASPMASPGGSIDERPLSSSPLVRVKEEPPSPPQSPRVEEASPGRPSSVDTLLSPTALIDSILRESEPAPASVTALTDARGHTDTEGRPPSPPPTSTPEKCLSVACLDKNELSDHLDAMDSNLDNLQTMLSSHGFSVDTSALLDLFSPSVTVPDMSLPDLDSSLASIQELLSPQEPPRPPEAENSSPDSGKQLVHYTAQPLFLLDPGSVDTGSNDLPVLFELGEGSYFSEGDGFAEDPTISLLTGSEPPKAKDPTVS
Chain of ELF1 (P32519 whole entry): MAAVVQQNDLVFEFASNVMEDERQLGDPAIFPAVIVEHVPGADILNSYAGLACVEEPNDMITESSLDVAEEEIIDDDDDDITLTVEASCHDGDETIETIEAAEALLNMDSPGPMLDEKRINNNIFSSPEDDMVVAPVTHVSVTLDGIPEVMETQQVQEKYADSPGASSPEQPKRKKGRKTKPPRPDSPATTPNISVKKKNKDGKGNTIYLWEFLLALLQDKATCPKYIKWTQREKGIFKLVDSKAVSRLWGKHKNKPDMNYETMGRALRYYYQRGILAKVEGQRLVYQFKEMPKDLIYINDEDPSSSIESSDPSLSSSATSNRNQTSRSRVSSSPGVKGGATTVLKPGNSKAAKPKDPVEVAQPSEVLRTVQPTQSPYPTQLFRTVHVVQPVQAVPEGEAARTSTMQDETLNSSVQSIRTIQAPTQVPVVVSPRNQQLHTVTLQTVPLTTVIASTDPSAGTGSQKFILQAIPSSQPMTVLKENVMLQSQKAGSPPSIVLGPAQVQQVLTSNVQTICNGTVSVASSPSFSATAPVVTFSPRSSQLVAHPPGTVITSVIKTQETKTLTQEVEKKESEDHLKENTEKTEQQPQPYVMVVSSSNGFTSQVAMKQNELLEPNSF

Consider ACTCAC, for which the binding signal with FLI1 was 1.22 fold enrichment (6-mer frequency, TF over GST control); in the test with ELK1 it was 1.31 fold enrichment (6-mer frequency, TF over GST control); in the test with GABPA it was 1.27 fold enrichment (6-mer frequency, TF over GST control); with ERG, 1.17 fold enrichment (6-mer frequency, TF over GST control); in the test with ELF1, 1.18 fold enrichment (6-mer frequency, TF over GST control); with EHF, 1.24 fold enrichment (6-mer frequency, TF over GST control). Also, the binding signal in the test with SPI1 is 1.23 fold enrichment (6-mer frequency, TF over GST control); with SPIB, 1.44 fold enrichment (6-mer frequency, TF over GST control); in the test with ELK3 it was 1.35 fold enrichment (6-mer frequency, TF over GST control); with FEV, 1.24 fold enrichment (6-mer frequency, TF over GST control); with ETV5, 1.18 fold enrichment (6-mer frequency, TF over GST control); with HSF1 it was 1.07 fold enrichment (6-mer frequency, TF over GST control). For the same sequence, the binding signal with SPIC was 1.25 fold enrichment (6-mer frequency, TF over GST control); with ELF4, 1.24 fold enrichment (6-mer frequency, TF over GST control); in the test with ELK4, 1.18 fold enrichment (6-mer frequency, TF over GST control); with ETV2, 1.24 fold enrichment (6-mer frequency, TF over GST control); in the test with ELF3 it was 1.31 fold enrichment (6-mer frequency, TF over GST control); with ETV1, 1.15 fold enrichment (6-mer frequency, TF over GST control).
